In PubChem BioAssay AID488890 (Southern Research Specialized Biocontainment Screening …, 2010) one finds inhibition data, which are given here for 76 molecules.

Molecules are shown by their SMILES. The campaign covered roughly 320,000 compounds. About 1,300 (0.41%) were called active. About 3% were inconclusive and are not listed. The rule behind the calls is not given here. The list is a sample of the results. Potency and affinity values are given separately.

This assay can be described thus: growth inhibition of non-replicating M. tuberculosis (AID 488890).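 Note: plate controls were DMSO cells for no effect and high antibiotic wells for full effect.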 The note with it: Mycobacterium tuberculosis non-replicating, at 25 µM, stronger effect = higher value.
Broadly, the inhibition is the drop in the measured response relative to a control, in per cent. As to `COc1ccc(C(=O)N2CCNC(=O)C2CC(=O)Nc2cc(Cl)ccc2OC)cc1` (stereo unspecified), the inhibition was determined as 0.76%. With `O=C(Cc1ccc(-n2cccc2)cc1)NC1CCCCCC1`, the inhibition turned out to be 19.9%. On to `CCOC(=O)Cn1cc(/C=C/[N+](=O)[O-])c2ccccc21`, for which the inhibition turned out to be 72.6%. Consider `CCOC(=O)COc1ccccc1/C=N/O`, for which the inhibition is 15%. In the case of `CCC(=O)Nc1cccc(NC(=O)c2ccc(Br)cc2)c1` it was 1.37%; in that of `COC(=O)c1cn(NC(=O)c2cccnc2)c(=O)c2ccccc12`, -6.97%; in that of `COC(=O)c1cn(NC(=O)c2ccncc2)c(=O)c2ccccc12`, 14.3%. Then `CCCCCCCCCCC(=O)NNC(=O)c1c(O)c2ccccc2n(CC)c1=O`, with -9.98%; and `COc1cc(C(=O)NCc2ccc(F)cc2)cc(Cl)c1OC`, with -11.2%; and `CCCCn1c(N)c(N(CCOC)C(=O)CCNC(=O)c2ccc(Cl)cc2)c(=O)[nH]c1=O`, with -12.2%.

On to `O=C(NCCCCNC(=O)c1cccs1)c1cccs1`, for which the inhibition was -0.35%. Take `O=C(NCCCNC(=O)c1cccs1)c1cccs1`: the inhibition is -16.1%. As for `O=C(NCc1cccs1)C1CCCCC1`, the inhibition was 54%. For `O=C(CCCCC(=O)NCc1cccs1)NCc1cccs1`, the inhibition is 1.23%. In the case of `O=C(CC1CCCCC1)NCc1ccccc1Cl` it was 33%. Then `O=C(CC1CCCCC1)NCc1ccc(Cl)cc1`, with 11%; and `O=C(NCc1cccs1)C1CC1`, with -9.67%; and `O=C(NCc1cccs1)C12CC3CC(CC(C3)C1)C2`, with 26.9%. In the case of `COc1ccc(C(CNC(=O)c2ccccc2SC)N(C)C)cc1` (stereo unspecified) it was -4.14%; in that of `CCCCN(C(=O)CSc1nnc(-c2ccccc2)n1C)c1c(N)n(Cc2ccccc2)c(=O)[nH]c1=O`, 8.96%; in that of `Cc1nc2sc(C)c(C)c2c(=O)[nH]1`, 3.35%.

`COc1cc(CN2CCNCC2)cc(OC)c1OC`: the inhibition was -14.6%. In the case of `COC(=O)c1ccc(NC(=O)COc2ccc(S(=O)(=O)NC(C)(C)C)cc2)cc1`, the inhibition is -11.9%. In the case of `CC(NC(=O)CN1C(=O)NC2(CCc3ccccc32)C1=O)c1ccccc1` (stereo unspecified), the inhibition is 15.4%. Then `CNNC(=S)Nc1ccc(Cl)cc1`, with -0.3%; and `Cc1nnc(NC(=O)CSc2n[nH]c(-c3ccccc3C)n2)s1`, with 5.17%; and `CC(=O)Nc1cccc(NC(=O)c2ccc(Br)cc2)c1`, with -8.54%. In the case of `CC(=O)/C(=N/Nc1ccccc1C)N1CCOCC1`, the inhibition was found to be 9.51%. Then `O=C(CCC1CCCC1)Nc1ccc([N+](=O)[O-])cn1`, with 67.7%. In the case of `O=C(CC1CCCCC1)NCc1ccc(F)cc1` it was 55.7%. As to `O=C(O)CCC(=O)Nc1ccc(Br)cn1`, the inhibition is -12.1%. In the case of `O=C(CCC1CCCCC1)NCc1ccncc1` it was 29%; in that of `O=C(CCC1CCCCC1)NCc1ccccn1`, 79.4%; in that of `O=C(CC1CCCCC1)NCc1ccccn1`, 69.6%. Consider `O=C(CN1C(=O)NC2(CCCc3ccccc32)C1=O)N1CCCCC1` (stereo unspecified), for which the inhibition is 6.72%. Then `Nc1ccc(Br)cc1C(=O)c1ccccc1`, with 53.2%. In the case of `CCN(CC(=O)Nc1c(F)cccc1F)C(=O)CCCc1c[nH]c2ccccc12` it was -0.99%. In the case of `COc1cc(C(=O)OCC2CC(c3ccccc3)=NO2)cc(OC)c1OC` (stereo unspecified), the inhibition is 3.53%. On to `CCOC(=O)c1cc(-c2ccccc2)n(CC2CC(c3ccc(OC)cc3)=NO2)n1` (stereo unspecified), for which the inhibition worked out at 0.81%. Regarding `Cc1oc(=O)c(NC(=O)c2ccccc2)cc1C(N)=O`, the inhibition is -8.22%. Then `CC(=O)c1cc(NC(=O)c2ccccc2)c(=O)oc1C`, with 54.9%; and `N/C(=N\OC(=O)c1ccc2ccccc2c1)c1ccccn1`, with 15.8%. Take `COc1cccc(NC(=O)C(C)N2C(=O)c3ccccc3S2(=O)=O)c1` (stereo unspecified): the inhibition is -2.17%.

With `COc1ccc(-c2c([C@H]3[C@H]4C=CC[C@@H](C)[C@@H]4C(=O)N3Cc3ccccc3)ccc3ccccc23)cc1OC`, the inhibition was 60.8%. Then `Cc1cc(N/N=C/c2ccc(F)cc2)nc(NCc2ccccc2)n1`, with 60.8%. In the case of `Cc1ccc(/C=N/Nc2cc(C)nc(N3CCOCC3)n2)cc1` it was 5.46%.

Consider `COc1ccc(/C=N/Nc2cc(C)nc(N3CCOCC3)n2)cc1`, for which the inhibition was -21.2%.

As to `COc1ccc(/C=N/Nc2cc(C)nc(N)n2)cc1`, the inhibition was 27.6%. For `O=C(O)CC(NC(=O)c1cccc(F)c1)c1ccc(OC2CCCC2)cc1` (stereo unspecified), the inhibition was -8.15%.

In the case of `CCCCC(=O)Nc1ccc(C(=O)c2ccccc2)cc1`, the inhibition was -5.55%. Then `CCn1cc(CNC(=S)Nc2cccc(Cl)c2C)cn1`, with 72.5%; and `C/C=C\C(=O)Nc1cccc(C2=NOC3(C2)C[C@@H](C(N)=O)N(C(=O)C2(C)CC2)C3)c1` (stereo partly specified), with 2.93%; and `CC(=O)Nc1ccc(NC(=O)CN(C)S(=O)(=O)c2ccc3nc(C)sc3c2)cc1`, with 6.18%. For `COc1ccc(OC)c2sc(NC(=O)CCSc3ccccc3)nc12`, the inhibition was 14.7%. Then `CCC(=O)Nc1nc2c(OC)ccc(C)c2s1`, with -15%; and `COc1ccc(CNC(=O)C(=O)NCC2OCCN2S(=O)(=O)c2ccc3c(c2)OCCO3)cc1` (stereo unspecified), with -1.2%.

Turning to `CCOc1ccc(NC(=O)CCNS(=O)(=O)c2ccc3c(c2)CC(C)N3C(C)=O)cc1` (stereo unspecified), the inhibition is -1.02%. Then `CCOC(=O)C1CCN(Cc2ccc(OCc3ccccc3)c(OC)c2)CC1`, with 6.11%. As for `Cc1ccc(N2NC(=O)/C(=C/c3ccc(-c4ccc(Cl)c(C(=O)O)c4)o3)C2=O)cc1`, the inhibition turned out to be 26.2%. Then `CCN1C(=O)N/C(=C/c2ccc(Sc3ccc(C)cc3)o2)C1=O`, with 39.1%; and `O=C1NN(c2ccccc2)C(=O)/C1=C/c1ccc(-c2ccc(C(=O)O)cc2)o1`, with 37.2%; and `CC1=CN2C(=N)/C(=C/c3ccc(Sc4ccc(C)cc4)o3)C(=O)N=C2S1`, with -10.5%. Then `CC(NC(=O)COc1ccc(Br)cc1)C1CCCO1` (stereo unspecified), with 0.437%; and `CCN(CC)C(=O)COc1ccc(-c2ccccc2)cc1`, with 37.2%.

As to `CC(C)C(C)NC(=O)COc1ccc(-c2ccccc2)cc1` (stereo unspecified), the inhibition was -4.32%. Then `COc1ccc(CCC(=O)NC(C)C2CCCO2)cc1` (stereo unspecified), with -3.51%; and `CCC(CC)n1[nH]c(=O)c2c(C)cc(C)nc21`, with -4.61%; and `CCCc1nc(SCC(=O)NC2CC2)c2c(C)c(C)sc2n1`, with 6%.

As for `CC[C@@]12C(=O)N(c3cccc(Br)c3)C(=O)N1[C@H](c1cccc(C)c1)[C@@H]1C(=O)N(Cc3ccccc3)C(=O)[C@@H]12`, the inhibition was determined as 23.5%. Then `O=C(c1ncc[nH]1)c1cccs1`, with -0.79%; and `CCOC(=O)C1CCCN(Cc2ccccc2Cl)C1` (stereo unspecified), with 21.6%; and `CC(NCc1ccc(Cl)cc1)C(O)c1ccccc1` (stereo unspecified), with 12.6%. Then `CC(NCc1cccc(OCc2ccccc2)c1)C(O)c1ccccc1` (stereo unspecified), with 63.5%; and `Cn1c(Cc2ccccc2)nnc1SCc1ccc(C(=O)O)cc1`, with -12%; and `CCOC(=O)c1c(C)n(OC)c2ccc3c(no[n+]3[O-])c12`, with -0.23%.

Consider `COn1c2c(c3c4no[n+]([O-])c4ccc31)CCCC2`, for which the inhibition was -5.21%.
